Rows were chosen to be rich in hits. Some 12% of all compounds tested hit in one or more screens of this group.
Sfp inh: blocks B. subtilis Sfp PPTase activity; Potency, µM, for inactives: largest response in the series, negative = inhibition, most hits filed as inhibitors; Q9F4F7; Biochemical Sfp PPTase activity, qHTS; 310,000 compounds, 3.5% hits;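 further: the enzyme is Sfp with the accession as filed and its product quenches rhodamine fluorescence; 0% = enzyme reaction without inhibitor and -100% = no enzyme wells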
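Compounds were incubated with enzyme (final 15 nM) for 15 min at room temperature before substrate addition started the reaction. Fluorescence at 525 nm excitation, 598 nm emission was recorded immediately and after 30 minutes.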
HP1b binding inh: blocks HP1-beta chromodomain binding to methylated histone tails; 390,000 compounds, 0.56% hits; AlphaScreen HP1-beta / biotin-H3K9me3 peptide binding; Potency, µM (top dose mostly 114 µM), for inactives: top-dose activity change, negative = inhibition, actives largely listed as inhibitors; further: nearly all actives have a fitted effect of over 70% in size
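HP1-beta protein (50 nM final) preincubated 30 min at room temperature with biotinylated H3(1-18)K9me3 peptide (50 nM) in PBS pH 7.4, 0.01% Tween-20, then compound added for 30 min. AlphaScreen streptavidin donor/nickel chelate acceptor beads (10 ug/mL final), 30 min dark, luminescence read.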
G9a block: inhibitors of human histone lysine methyltransferase G9a; G9a H3K9 monomethylation, AlphaScreen, 2 h; Potency, µM (titrated, usually from 102 µM), for the others: top-dose activity, negative = inhibition, hits mostly inhibitors; 350,000 compounds, 8.8% hits; Q96KQ7; further: on the % scale 0 is the no-effect control and ±100 the full control effect; nearly all actives have a fitted effect of over 75% in size
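Methyltransferase reactions run at room temperature for 2 h (20 nM enzyme, 500 nM biotin-H3K9 peptide, 20 uM SAM) after a 15 min compound preincubation; product detected by AlphaScreen beads and anti-H3K9me1 antibody.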
L3MBTL1 inh: inhibitors of human L3MBTL1; 230,000 compounds, 0.66% hits; Potency, µM (series often up to 57.1 µM), for the others: at the top dose activity, negative = inhibition, hits mostly inhibitors; AID 485360; AlphaScreen L3MBTL1–H3K9me1 peptide binding; Q9Y468; further: on the % scale 0 is the no-effect control and ±100 the full control effect; nearly all actives have a fitted effect of over 60% in size
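Displacement of a biotinylated histone H3(1-15) peptide monomethylated at Lys9 (75 nM) from L3MBTL1 (50 nM) was measured by AlphaScreen after a 30 min room-temperature compound incubation; cefsulodin titration served as intraplate control.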
JMJD2A Tudor inh: JMJD2A Tudor domain (human) inhibition. AlphaScreen JMJD2A-Tudor / H3K4me3 peptide binding. O75164. Potency, µM (titrated, usually from 114 µM), for the others: at the top dose activity change, negative = inhibition, most hits filed as inhibitors. 390,000 compounds, 4.4% hits; further: on the % scale 0 is the no-effect control and ±100 the full control effect; nearly all actives have a fitted effect of over 50% in size
Target sequence (O75164 whole entry, looked up, the tested form may be a part): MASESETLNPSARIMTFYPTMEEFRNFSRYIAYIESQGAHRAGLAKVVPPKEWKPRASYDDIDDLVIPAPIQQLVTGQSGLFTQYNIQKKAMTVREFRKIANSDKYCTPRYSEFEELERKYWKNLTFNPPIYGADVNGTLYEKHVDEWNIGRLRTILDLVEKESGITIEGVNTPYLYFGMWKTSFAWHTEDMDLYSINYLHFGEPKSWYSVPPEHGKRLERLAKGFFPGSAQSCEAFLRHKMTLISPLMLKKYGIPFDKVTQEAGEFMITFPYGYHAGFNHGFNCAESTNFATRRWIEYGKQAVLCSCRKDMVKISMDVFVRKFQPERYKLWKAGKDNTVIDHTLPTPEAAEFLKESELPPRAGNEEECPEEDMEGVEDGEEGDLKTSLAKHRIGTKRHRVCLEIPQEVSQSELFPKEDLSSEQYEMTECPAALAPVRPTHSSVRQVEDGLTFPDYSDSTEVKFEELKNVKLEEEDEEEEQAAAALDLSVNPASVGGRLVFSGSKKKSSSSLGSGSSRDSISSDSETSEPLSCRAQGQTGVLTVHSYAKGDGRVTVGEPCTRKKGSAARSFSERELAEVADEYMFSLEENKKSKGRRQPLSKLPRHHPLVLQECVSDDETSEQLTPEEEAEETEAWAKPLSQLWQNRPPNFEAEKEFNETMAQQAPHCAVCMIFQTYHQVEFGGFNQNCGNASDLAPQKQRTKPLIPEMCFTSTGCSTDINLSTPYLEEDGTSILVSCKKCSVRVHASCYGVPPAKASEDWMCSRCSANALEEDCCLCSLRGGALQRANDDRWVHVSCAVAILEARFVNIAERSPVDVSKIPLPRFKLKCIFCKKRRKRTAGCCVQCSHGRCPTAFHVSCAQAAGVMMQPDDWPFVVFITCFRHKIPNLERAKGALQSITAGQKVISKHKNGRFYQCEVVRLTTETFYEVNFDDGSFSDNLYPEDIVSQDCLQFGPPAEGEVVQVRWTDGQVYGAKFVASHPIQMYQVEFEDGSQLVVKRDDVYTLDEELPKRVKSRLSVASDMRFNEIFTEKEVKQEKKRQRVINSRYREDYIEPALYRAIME
BAZ2B block: inhibitors of human BAZ2B bromodomain; AlphaScreen BAZ2B-H3K14Ac peptide displacement; AID 504333; Q9UIF8; Potency, µM (highest dose often 114 µM), for inactives: at the top dose activity change, negative = inhibition, most hits filed as inhibitors; 360,000 compounds, 4.4% hits; further: on the % scale 0 is the no-effect control and ±100 the full control effect; nearly all actives have a fitted effect of over 60% in size
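Complex of BAZ2B and biotin-H3K14Ac (50 nM apiece) forms over 30 min at RT, then faces library compounds up to 110 uM for another 30 min; AlphaScreen beads added, 20 min dark incubation, luminescence read.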
An asterisk follows results filed as active; ? = inconclusive; nt = no result shown; [ ] = remark or other dose. The call rests on the fitted dose curve; in most records, active means well fitted curve in the direction sought with a large enough effect; inconclusive means small, poorly fitted or top-dose-only effect, or another doubt; inactive means no such curve, though single readings can be large; an effect the other way counts as inactive or inconclusive. Potency means the concentration at half of the fitted maximal effect.

SMILES | Sfp inh | HP1b binding inh | G9a block | L3MBTL1 inh | JMJD2A Tudor inh | BAZ2B block
COc1ccc(N2CCN(C(c3cc(OC)ccc3OC)c3nnnn3Cc3ccco3)CC2)cc1 (centres undefined) | -15% | 16µM* | 16µM* | -21% | 50µM* | 45µM*
Cc1cc(C)nc(NC(=O)C2c3ccccc3Oc3ccccc32)n1 | 17% | 52% | 50µM* | 8% | -1% | -1%
COc1cccc(CNS(=O)(=O)c2cc(CN3C(=O)c4cccnc4C3=O)ccc2OC)c1 | 0% | 25% | 16% | nt | -18% | -28%
CC(C)CC(NC(=O)NC(CCC(=O)O)C(=O)O)C(=O)O (centres undefined) | -5% | nt | nt | nt | nt | nt
CC(C)Nc1nc(NC(C)C)nc(OCCOC(=O)c2ccccc2)n1 | 21% | 41% | 1% | 3% | -2% | -2%
Cc1ccc(NC(=O)CN(C)C(=O)c2ccc(S(=O)(=O)N(C)c3ccccc3)cc2)cc1 | 4% | 24% | 56µM* | 4% | -6% | -9%
CC(C)C(=O)Nc1sc2c(c1C(N)=O)CCN(Cc1ccccc1)C2 | 0% | 18% | 71µM* | 3% | -17% | 4%
COc1ccc(C(=O)NNC(=O)Cc2nc3nc(C)cc(C)n3n2)cc1 | -16% | 43% | 0.35µM* | nt | 9% | -35%
Cc1cccc(N2CC(C(=O)Nc3nnc(SCC(=O)N4CCOCC4)s3)CC2=O)c1 (centres undefined) | -23% | 22% | 45µM* | nt | -27% | -25%
O=C(CSc1ccc(Cl)cc1)N1CCOCC1 | 14% | 41% | 4%[12.7 µM] | nt | -17% | 2%
c1ccc(CNc2oc(-c3ccccc3)nc2-c2cccc3ccccc23)cc1 | -13% | nt | nt | nt | nt | nt
Cc1cccn2c(=O)c3cc(C(=O)NCc4ccco4)c(=N)n(C(C)C)c3nc12 | -1% | 6% | -2%[59 µM] | -2%[11.4 µM] | -15% | -3%
O=C(Nc1ccc(CN2CCOCC2)cc1)c1ccc(-c2cccc(Cl)c2)o1 | -26% | -13% | 18µM* | ? | -34% | ?
C/C(=N/Nc1ccccc1C(=O)O)c1cccs1 | 17% | 8% | ? | -2% | -29% | ?
CCOC(=O)COc1ccc(-c2nnn(CC(=O)Nc3ccccc3)n2)cc1 | nt | 30% | 11%[59 µM] | nt | -3% | -6%
c1ccc(COc2ccc(CNCc3cccs3)cc2)cc1 | 56µM* | 50% | 14% | 23% | 17% | 44%
Cc1cccc2cc3cccc(C)c3nc12 | -9% | 158% | 15%[0.501 µM] | nt | 128% | 79%
Cc1cc(C)n(-c2nc3ccccc3nc2Nc2cccc(C(=O)NCCc3ccccc3)c2)n1 | nt | 28% | -3%[59 µM] | nt | -3% | 4%
CN(CCCC(=O)Nc1ccccc1F)S(=O)(=O)c1ccc(F)cc1 | 6% | 31% | 0% | nt | 0% | 4%
Cc1ccc(-n2ncc3c(NCc4ccco4)ncnc32)c(C)c1 | 0% | 24% | 50µM* | -12% | -27% | ?
CC(C)C[C@@H](CC(=O)N[C@@H](CCC(=O)O)CC(=O)O)NC(=O)[C@@H]1CNCC[C@H]1NC(=O)C[C@@H](NC(=O)C[C@H](Cc1ccccc1)NC(=O)[C@@H]1CNCC[C@H]1N)C(C)C | -11% | nt | nt | nt | nt | nt
COCCNC(=O)c1ccccc1NC(=O)c1nsc2ccccc12 | nt | 7%[57 µM] | 2%[59 µM] | nt | -1% | 0%
CCC(CC)c1nnc(NC(=O)C2CC(=O)N(c3ccc4c(c3)OCCO4)C2)s1 (centres undefined) | 13% | 13% | 4%[59 µM] | ? | -18% | ?
Cc1ccc(OCC(=O)NCC(c2ccc(Cl)cc2)N2CCCCC2)cc1 (centres undefined) | nt | 28% | -3%[59 µM] | nt | -23% | -9%
CC(=O)c1c(C)nc(-c2ccc(OCC(=O)Nc3ccc(F)cc3)cc2)n1O | 13% | 23% | 18µM* | nt | -13% | -26%
SMILES | Sfp inh | HP1b binding inh | G9a block | L3MBTL1 inh | JMJD2A Tudor inh | BAZ2B block
Cc1sc(NC(=O)CSc2nnnn2C)c(C#N)c1C | 19% | 53% | nt | -1% | -10% | -20%
COc1cccc(C2=CC(c3ccccc3)n3nnnc3N2)c1 (centres undefined) | 45µM* | 28% | 40µM* | 25% | -15% | 3%
CC(=O)C1=C(C)NC(SCC(=O)c2ccc(Cl)cc2)=C(C#N)C1CC(C)C (centres undefined) | 13µM* | 38% | 0.79µM* | nt | ? | ?
Cc1cc(=O)n2[nH]c(CCC(=O)O)nc2n1 | -21% | 1% | -36% | 0% | -11% | -3%
CCOC(=O)c1noc2ncnc(Nc3cccc(C(F)(F)F)c3)c12 | nt | 42% | 3%[59 µM] | nt | -10% | -17%
COCCNC(=O)c1cc(Br)ccc1Cl | 6% | 28% | 2%[59 µM] | -10% | -6% | -7%
COc1cccc(C2CC(=O)Nc3c2c(=O)[nH]c2ncnn32)c1OC (centres undefined) | nt | 15% | ? | nt | -9% | -2%
CCOc1ccc2nc(NC(=O)c3cnc(C)cn3)sc2c1 | -25% | 35% | 45µM* | nt | -18% | -1%
Cc1csc(N2CCN(c3cc4c(cc3Cl)nc(-c3ccncc3)n4CCCN3CCCC3)CC2)n1 | ? | 3% | 10µM* | -21% | 56µM* | ?
O=C(OC1CCCCC1)c1ccc2c(c1)C1C=CCC1C(C(=O)O)N2 (centres undefined) | -18% | nt | ? | 3.2µM* | nt | 7.1µM*
NNc1nc2c(F)cc(F)cc2s1 | -20% | -59% | ? | -19% | 79µM* | 50µM*
CCC(=O)N1CCc2cc(Br)cc(S(=O)(=O)N3CCCC(C(=O)Nc4cc(C)ccc4OC)C3)c21 (centres undefined) | nt | 10% | -5%[59 µM] | nt | -10% | -11%
CCOc1cccc(C2CC(=O)Nc3cc4c(cc32)OCCO4)c1 (centres undefined) | nt | 7% | -7%[59 µM] | nt | -29% | -24%
CCC(C)C(NC(=O)C(Cc1ccc(O)cc1)NC(=O)C(N)C(C)C)C(=O)NC(Cc1cnc[nH]1)C(=O)N1CCCC1C(=O)NC(Cc1ccccc1)C(=O)O (centres undefined) | -14% | nt | nt | nt | nt | nt
CCOC(=O)c1ccc(N2C(=O)CC(SCC(=O)Nc3ccc(S(N)(=O)=O)cc3)C2=O)cc1 (centres undefined) | -18% | 33% | 32µM* | nt | -16% | -4%
COc1cc(CN2CCN(Cc3ccco3)CC2)cc(OC)c1 | ? | ? | 8.9µM* | nt | 0.79µM* | 25µM*
CCN(C(=O)CSc1nnnn1C)c1c(N)n(Cc2ccccc2)c(=O)[nH]c1=O | 9% | 31% | 0% | 13% | -9% | -7%
Cc1ccc(N2C(=O)c3[nH]nc(-c4ccc(Cl)cc4)c3C2c2ccc(F)cc2)cc1 (centres undefined) | nt | 21% | -1%[59 µM] | nt | -31% | nt
CCC(=O)N1CCc2cc(S(=O)(=O)NC(C(=O)NCc3ccccc3Cl)C(C)C)ccc21 (centres undefined) | nt | 21% | -12%[59 µM] | nt | -10% | nt
Cc1cc(Cc2cc(C)c(N)cc2C)c(C)cc1N | -4% | -1% | nt | -14% | -28% | 35µM*
Cc1ccc(C)c(N2CCN(C(=O)c3ccc(N4CCOCC4)c([N+](=O)[O-])c3)CC2)c1 | -14% | 45µM* | 45µM* | nt | 56µM* | ?
CC(C)=NNc1nc2sc3c(c2c(=O)[nH]1)CC(C)(C)OC3 | 16µM* | 43% | ? | 15% | -24% | 7%
